“And” between values parts separate entries of the source, which are not always exact repeats. Equal entries are not always repeated. Results filed as inconclusive are left out. A call without a number means that no potency is given here. The source holds several records for some structures; these can differ, active in one and inactive in another. The source made the active and inactive calls. The call rests on the fitted dose curve; in most records, active means well fitted curve in the direction sought with a large enough effect; inconclusive means small, poorly fitted or top-dose-only effect, or another doubt; inactive means no such curve, though single readings can be large; an effect the other way counts as inactive or inconclusive.
Columns and labels:
[1] = target: Glutathione peroxidase 1 (Homo sapiens) (UniProt P07203); experiment: Primary qHTS Assay for Inhibitors of Recombinant Selenoprotein Glutathione Peroxidase 1 (GPX1) (AID 1845191); further: nearly all actives have a fitted effect of over 65% in size; further: potency means the concentration at half of the fitted maximal effect
Procedure, shortened: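 NADPH consumption tracked by fluorescence at 340/450 nm between t=0 and t=15 min, room temperature. Final mix: 10 nM GPX1, 100 nM glutathione reductase, 1 mM GSH, 0.5 mM NADPH, 0.5 mM cumene hydroperoxide, 0.01% BSA; 30 min compound–enzyme preincubation.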

[2] = target: Phospholipid hydroperoxide glutathione peroxidase GPX4 (Homo sapiens) (UniProt P36969); experiment: Primary qHTS Assay for Inhibitors of Recombinant Selenoprotein Glutathione Peroxidase 4 (GPX4) (AID 1845192); further: nearly all actives have a fitted effect of over 65% in size; further: potency means the concentration at half of the fitted maximal effect
Procedure, shortened: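 NADPH consumption followed by fluorescence at 340/450 nm, t=0 and after 15 min at room temperature. Reaction started with cumene hydroperoxide (0.5 mM final) after 30 min compound–GPX4 preincubation; final 200 nM GPX4, 100 nM GR, 1 mM GSH, 0.5 mM NADPH.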

[3] = target: Luciferin 4-monooxygenase (Photinus pyralis) (UniProt P08659); experiment: Primary firefly luciferase (FLuc) qHTS assay for identification of artifact compounds. (AID 1845220); further: nearly all actives have a fitted effect of over 60% in size; further: potency means the concentration at half of the fitted maximal effect
Procedure, shortened: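 Cell-free, 1536-well qHTS. Buffer pH 7.6 with 0.01% Tween-20 and 0.05% BSA; 10 uM D-luciferin, 10 uM ATP; 10 nM P. pyralis luciferase; luminescence after 5 min.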

[4] = Primary fluorescence-based thiol-reactive (MSTI) qHTS assay for identification of artifact compounds. (AID 1845221); further: nearly all actives have a fitted effect of over 65% in size; further: potency means the concentration at half of the fitted maximal effect
Procedure, shortened: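 Reactivity toward the thiol probe MSTI (4 uM) is scored by fluorescence at Ex/Em 525/598 nm after 1 h at room temperature. Acetyl-MSTI and MSTI define the activity scale.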

[5] = system: Nanoluciferase (engineered Oplophorus gracilirostris luciferase); experiment: Primary Nanoluciferase (NLuc) qHTS assay for identification of artifact compounds. (AID 1845222); further: series mostly up to about 54 µM
Procedure, shortened: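 Compounds are pinned into diluted (1:55) conditioned medium of NLuc-expressing S16 cells and held 15 min at room temperature protected from light. Nano-Glo substrate follows, and luminescence is read 5 min later.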

[6] = Primary redox qHTS assay for identification of artifact compounds. (AID 1845223)
Procedure, shortened: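 Redox-cycling detection via DTT (250 uM final) oxidation coupled to Amplex Red (25 uM)/HRP (250 mU/mL) in HBSS. 15 min preincubation plus 30 min after DTT, room temperature. Ex/Em 525/598 nm; 4-parameter Hill fit against DMSO and 10 uM DA3003.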

Sequence of Phospholipid hydroperoxide glutathione peroxidase GPX4 (Homo sapiens) (P36969 whole entry, looked up): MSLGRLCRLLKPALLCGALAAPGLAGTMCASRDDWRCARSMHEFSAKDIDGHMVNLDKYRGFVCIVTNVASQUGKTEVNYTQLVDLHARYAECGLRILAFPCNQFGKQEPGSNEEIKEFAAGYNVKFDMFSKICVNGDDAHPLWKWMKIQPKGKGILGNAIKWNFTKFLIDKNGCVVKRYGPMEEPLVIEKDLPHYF
Sequence of Glutathione peroxidase 1 (Homo sapiens) (P07203 whole entry, looked up): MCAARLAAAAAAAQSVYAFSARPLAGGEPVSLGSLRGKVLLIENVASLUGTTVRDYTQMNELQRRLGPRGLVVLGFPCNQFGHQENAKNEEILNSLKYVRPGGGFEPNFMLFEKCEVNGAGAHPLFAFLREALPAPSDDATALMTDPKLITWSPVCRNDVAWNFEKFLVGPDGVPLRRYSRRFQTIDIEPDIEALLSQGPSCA

| Structure (SMILES) | Potency [1] | Potency [2] | Potency [3] | Potency [4] | Potency [5] | Potency [6] |
| --- | --- | --- | --- | --- | --- | --- |
| O=C(Nc1ccn(Cc2ccc(O)cc2C(F)(F)F)n1)c1c(F)cccc1F | inactive | inactive | inactive | inactive | inactive | inactive |
| CC(C)(C)Sc1c(CC(C)(C)C(=O)O)n(Cc2ccc(Cl)cc2)c2ccc(OCc3ccc4ccccc4n3)cc12 | inactive | inactive and 8.06 µM (active) | inactive | inactive | inactive | inactive |
| C=C1CCCC2(C)CCC(C(C)(C)OC3OC(C)C(O)C(O)C3OC(=O)/C(C)=C\C)CC12 (stereo not drawn) | inactive | inactive | inactive | inactive | inactive | inactive |
| COC(=O)N1CCC(n2ncc3c(N4CCOCC4)nc(-c4ccc(NC(=O)NC5CC5)cc4)nc32)CC1 | inactive | inactive | inactive | inactive | inactive | inactive |
| CCn1c(=O)c(-c2ccc(Cl)cc2Cl)cc2cnc(Nc3ccc(N4CCNCC4)c(F)c3)nc21 | inactive | inactive | inactive | inactive | inactive | inactive |
| O=C(NCCN1CCC(n2c(=O)[nH]c3ccccc32)CC1)c1ccc2ccccc2c1 | inactive | inactive | inactive | inactive | inactive | inactive |
| C/C=C(/C)C(=O)OC1C=C2C3C(C)C(C)C(OC(=O)C(C)C(C)O)CC3(C)CCC2(C)C2(C)CC(OC(C)=O)C3C(C)(C)C(O)C(=O)CC3(C)C12 (stereo not drawn) | inactive | inactive | inactive | inactive | inactive | inactive |
| Cc1nc2ccc(-n3ncc(C(=O)c4cc5ccccc5[nH]4)c3N)cc2[nH]1 | inactive | inactive | 3.38 µM (active) | inactive | inactive | inactive |
| CC1CCC(=O)CC(SCC(O)C(=O)O)CCC(=O)O1 (stereo not drawn) | inactive | inactive | inactive | inactive | inactive | inactive |
| C=C[C@@]12COC(=O)C(=C)[C@@H]1[C@@H](O)[C@H](C(=C)C(=O)OC)[C@@H](O)C2 | inactive | inactive | inactive | inactive | inactive | inactive |
| Cc1ccc(C)c(NC(=O)[C@@H]2CCCN2S(=O)(=O)c2cccc3cccnc23)c1 | inactive | inactive | inactive | inactive | inactive | inactive |
| COc1cc(/C=C2\CCCN([C@@H](C)c3ccc(F)cc3)C2=O)ccc1-n1cnc(C)c1 | inactive | inactive | inactive | inactive | inactive | inactive |
| C=C1C(=O)OC2/C=C(/C)C3=CC(=O)C(C)(CC(OC(=O)/C(C)=C/COC(C)=O)C12)O3 (stereo not drawn) | inactive | inactive | inactive | 4.12 µM (active) | inactive | inactive |
| COc1cc(C[C@H]2C(=O)OC[C@@H]2Cc2ccc(OC)c(OC)c2)ccc1O | inactive | inactive | inactive | inactive | inactive | inactive |
| CCN1C(C)(C)CC(Oc2ccc(C(=O)Nc3ccc(NC(=O)Nc4cc(C(C)(C)C)on4)cc3)nc2)CC1(C)C | inactive | inactive | inactive | inactive | inactive | inactive |
| COC1C=C(C)C(O)(CO)C2(C)CCCC(C)(C)C12 (stereo not drawn) | inactive | inactive | inactive | inactive | inactive | inactive |
| C=C1CC2[C@@]3(C)C=CC(=O)C(C)(C)C3=C(O)C(=O)[C@@]2(C)C2(C(=O)OC)C(=O)C(C)OC(=O)[C@@]12C (stereo partly drawn) | inactive | inactive | inactive | inactive | inactive | inactive |
| Nc1nccc(-c2c(-c3ccc(F)cc3)ncn2C2CCCCC2)n1 | inactive | inactive | inactive | inactive | inactive | inactive |
| CC(C)(C)c1ccc(-c2nc3c(N4CCN(Cc5ccc6nccnc6c5)CC4)cccc3[nH]2)cc1 | inactive | inactive | 1.51 µM (active) | 6.7 µM (active) | inactive | inactive |

| Structure (SMILES) | Potency [1] | Potency [2] | Potency [3] | Potency [4] | Potency [5] | Potency [6] |
| --- | --- | --- | --- | --- | --- | --- |
| CCCCNc1ncc2c(-c3ccc(S(=O)(=O)N4CCOCC4)cc3)nn(C3CCC(O)CC3)c2n1 (stereo not drawn) | inactive | inactive | inactive | inactive | inactive | inactive |
| CC(C)Oc1ccc(-c2cnc3c(-c4ccnc5ccccc45)cnn3c2)cc1 | inactive | inactive | inactive | inactive | inactive | inactive |
| CCO[C@H]1CN(C2CCC(O)(c3ccc4c(c3)OCO4)CC2)C[C@@H]1NC(=O)CNC(=O)c1cccc(C(F)(F)F)c1 (stereo partly drawn) | inactive | inactive | inactive | inactive | inactive | inactive |
| Cc1ccc(N2CCN(S(=O)(=O)N3CCCCC3)CC2)c(C)c1 | inactive | inactive | inactive | inactive | inactive | inactive |
| O=C(NCCCNc1nc(Nc2cccc(CN3CCOCC3)c2)ncc1C1CC1)C1CCC1 | inactive | inactive | inactive | inactive | inactive | inactive |
| C=C1C(=O)O[C@H]2C1CCC(C)=C1C(=O)C=C(C)[C@@]12O (stereo partly drawn) | inactive | inactive | inactive | inactive | inactive | inactive |
| CCOC(=O)c1ccc(OCCC2CCN(c3ccc(C)nn3)CC2)cc1 | inactive | inactive | inactive | inactive | inactive | inactive |
| N#Cc1ccc(-c2ccc(S(=O)(=O)Nc3cccc(N)n3)cc2)cc1 | inactive | inactive | inactive | inactive | inactive | inactive |
| Cc1sc2c(c1C)C(c1ccc(Cl)cc1)=N[C@@H](CC(=O)Nc1ccc(OCCOCCOCCOCCNc3cccc4c3C(=O)N(C3CCC(=O)NC3=O)C4=O)cc1)c1nnc(C)n1-2 (stereo partly drawn) | inactive | inactive | inactive | inactive | inactive | inactive |
| Fc1ccc(-c2cncc(CN3CCN(c4cccc5c4OCCO5)CC3)c2)cc1 | inactive | inactive | inactive | inactive | inactive | inactive |
| C=C1C(=O)O[C@@H]2C(OC(=O)/C(C)=C\C)/C(C)=C\C(=O)/C=C(\C)C[C@H](O)[C@@H]12 (stereo partly drawn) | inactive | inactive | inactive | inactive | inactive | inactive |
| Cc1cc(F)ccc1-c1nc(NCCN=C(N)NC#N)nc2c1ccc(=O)n2-c1c(F)cccc1F | 20.2 µM (active) | 22.7 µM (active) | inactive | inactive | inactive | inactive |
| COc1ccccc1OCCNCC(O)CCOc1cccc2[nH]c3ccccc3c12 (stereo not drawn) | inactive | inactive | inactive | inactive | inactive | inactive |
| CC(=O)OCC(=O)[C@@]12O[C@@H]1C[C@H]1[C@@H]3CC=C4C[C@@H](O)CC[C@]4(C)[C@H]3CC[C@@]12C | inactive | inactive | inactive | inactive | inactive | inactive |
| COc1ccc(NC(=O)c2ccc(C(=N)N(C)C)cc2)c(C(=O)Nc2ccc(Cl)cn2)c1 | inactive | inactive | inactive | inactive | inactive | inactive |
| CCC(C)/C=C(C)/C=C/C1=CC2=CC(=O)C3(C)OC(C)(O)C(C(=O)OC)C3C2=CO1 (stereo not drawn) | inactive | inactive | inactive | inactive | inactive | inactive |
| CCOc1nc(NC(=O)Cc2cc(OC)ccc2OC)cc(N)c1C#N | inactive | inactive | inactive | inactive | inactive | inactive |
| O=C(Nc1cccc2cccnc12)c1ccc(N2C(=O)[C@@H]3C4C=CC(C4)[C@@H]3C2=O)cc1 | inactive | inactive | inactive | inactive | inactive | inactive |
| O=C(NCc1ccccc1)c1ccc2c(=O)n(-c3cccc(C(F)(F)F)c3)c(=S)[nH]c2c1 | inactive | inactive | inactive | inactive | inactive | inactive |

Reference: PubChem BioAssay (NCATS)
